According to ChEMBL document CHEMBL4513216, “Probing the Open Global Health Chemical Diversity Library for Multistage-Active Starting Points for Next-Generation Antimalarials” (ACS Infect Dis, 2020):
In all, about 65,000 compounds went through this assay and about 2,100 (3.2%) showed an effect of 50% or more. The median lay at about -52%. This is one part of a sample in which strong results are shown more often than they occur.

These compounds were tested on Plasmodium falciparum (assay: Screen against P. falciparum Asexual Blood Stage (ABS), at 5uM). Conditions: tested at 5 uM.
Assay type: functional, Dd2
For `Cc1cccc(CN2C[C@H](NS(C)(=O)=O)[C@@H]3OCCC[C@@H]32)n1`, the INHIBITION was -121%. For `CN(C)C(=O)[C@H]1C[C@@H]2CCN(Cc3ccncc3)C[C@H]2O1`, the INHIBITION was -59.7%. In the case of `Cc1cnn(CC(C)NCc2cccc(C#N)c2)c1` (configuration not stated), the INHIBITION is reported as -41.8%. For `CN(C)CCN(CC1CCCO1)C(=O)Cc1cn2ccccc2n1` (configuration not stated), the INHIBITION was -90.1%. In the case of `CCc1ccc(-c2cc(C(F)(F)F)nc(N3CCC(N)CC3)n2)cc1`, the INHIBITION is reported as 82.4%. For `COc1cccc(CC(=O)N2CCCSCC2CN2CCCC2)c1` (configuration not stated), the INHIBITION was 54.7%. For `O=C1CO[C@@H]2CN(Cc3cccs3)C[C@H]2N1Cc1cccnc1`, the INHIBITION was -28.4%. With `CN(C)CC(=O)N1CCC2(CCc3cc(-c4cccnc4)ccc32)CC1` the INHIBITION was 80.1%. `CC(Cc1c(F)cccc1F)NC(=O)NCc1ncnn1C` (configuration not stated) showed an INHIBITION of -43.1%. In the case of `Cc1cnn(CCNCC(O)c2ccc(C(F)(F)F)cc2)c1` (configuration not stated), the INHIBITION is reported as 72.6%. For `Cc1cc(C)c(CNc2ncnc3c2cnn3C)c(=O)[nH]1`, the INHIBITION was -55.6%. For `Cc1cccc(CN2C[C@@H]3COC[C@]3(COc3cccnc3)C2)n1`, the INHIBITION was -77.5%. For `O=C1CSC(c2ccc(O)c(Cl)c2)c2c(n(C3CCOCC3)[nH]c2=O)N1` (configuration not stated), the INHIBITION was -57.7%. For `CC(C)CN1CCC(NCCNc2cccnc2)CC1`, the INHIBITION was 79.1%. `COc1ncccc1CN1C[C@@H]2COC[C@]2(COCC2CC2)C1` gave an INHIBITION of 33.8%. With `O=C(Cc1ccc(F)cc1)N1CCN(CC(O)c2ccccc2)CC1` (configuration not stated) the INHIBITION was -18%. For `CC(Cn1cncn1)NCc1csc2c1CCCC2` (configuration not stated), the INHIBITION was -42.7%. With `CC(C)c1ncc(Cl)c(C(=O)N2CCN3CCCCC3C2)n1` (configuration not stated) the INHIBITION was -158%. `Cc1nc(CNCc2c(C(C)C)nn(C)c2N2CCOCC2)cs1` showed an INHIBITION of 71.7%. For `CCC12CN3CC(C)(CN(C1)C3c1[nH]c(=O)[nH]c(=O)c1C)C2=O` (configuration not stated), the INHIBITION was -51.4%. Compound `Fc1cnc(N2CC3(CCN(CC4CC4)C3)C2)nc1` has an INHIBITION of -62.7%. `COc1ccccc1CN(C)C(=O)CN1CC(n2nc(C)cc2C)C1` showed an INHIBITION of 78.2%. Compound `N#Cc1cccc(C(=O)NS(=O)(=O)c2ccc(C#N)c(Cl)c2)c1` has an INHIBITION of -49.2%. With `CN(CCc1ccccc1)Cc1nc2c(cnn2C)c(=O)[nH]1` the INHIBITION was -38.8%. In the case of `CN(C)CCN(Cc1ccco1)C(=O)Cc1cn2ccsc2n1`, the INHIBITION is reported as -5.56%. With `Cc1cc(CN2C[C@@H]3COC[C@@H](C(=O)N4CCCCO4)[C@@H]3C2)no1` the INHIBITION was -31.1%. In the case of `CN1CCN(C[C@H]2OC[C@@H]3CCN(Cc4ccsc4)C[C@@H]32)CC1`, the INHIBITION is reported as 77.7%. With `Cc1n[nH]c2c1C(c1cccnc1)SCC(=O)N2` (configuration not stated) the INHIBITION was -32.5%. Compound `Cc1ccc(N2CC[C@@H]3CN(Cc4cccc(C)n4)C[C@@H]3C2)nn1` has an INHIBITION of -27.5%. With `CNc1nccnc1C1CCN(C(C)C)CC1` the INHIBITION was 10.5%. `Cc1cc(C2CCCN(CC(=O)Nc3nc4c(s3)CCC4)C2)n[nH]1` (configuration not stated) was tested, and the INHIBITION was 86.9%. With `O=C1CSC(c2ccc(O)cc2)c2c(n(C3CCOCC3)[nH]c2=O)N1` (configuration not stated) the INHIBITION was -92.3%. Compound `CCNc1ccnc(CN2CCCC2C(=O)Nc2nccs2)c1` (configuration not stated) has an INHIBITION of 95.1%. Compound `Cc1nc(-c2cc(Cl)c3c(c2)CC(CN)O3)c[nH]1` (configuration not stated) has an INHIBITION of 83.7%. With `NCC1[C@H]2CN(Cc3cccc(Cl)c3)C[C@@H]12` (some centres not stated) the INHIBITION was 83.8%. In the case of `c1cnc(N2C[C@H]3CC[C@@H](C2)N(Cc2ccsc2)C3)nc1`, the INHIBITION is reported as -21%. With `COc1cccc(S(=O)(=O)N2C[C@@H](N(C)C)[C@H](C(C)C)C2)c1` the INHIBITION was 72.2%. With `Cc1ccc(C2(CN(C)Cc3sccc3C)CCNCC2)nc1` the INHIBITION was 77.4%. `CN1CCN(Cc2ccc(F)cc2)Cc2cccnc21` gave an INHIBITION of -5.74%. `COCCN1C[C@@H]2[C@@H](OC)CCN(C(=O)Cc3ccsc3)[C@@H]2C1` showed an INHIBITION of 19.2%. In the case of `CC(C)(O)CNc1ccc(C#N)c(C(F)(F)F)c1`, the INHIBITION is reported as -74.3%. Work on `Cc1cc(C)c(CNc2cnc3ccccc3n2)c(=O)[nH]1` yielded an INHIBITION of 12.9%. `CCN(Cc1cccnc1)CC1CCCO1` (configuration not stated) gave an INHIBITION of -162%. `COc1ccccc1C1(CNCc2ccc(C#N)cc2)CCOCC1` showed an INHIBITION of 76.6%. Work on `CN1CCC(NCC(O)c2cccc(OCc3ccccc3)c2)CC1` (configuration not stated) yielded an INHIBITION of 90.7%. `O=C(N[C@H]1COC[C@@H]1N1CCCC1)c1csc(-c2cccs2)n1` was tested, and the INHIBITION was 50.8%. `COc1ccc(NC(=O)CCN2CC=C(c3cnn(C)c3)CC2)cc1Cl` showed an INHIBITION of 67.2%. For `COc1cccc(CCNCc2c(C)nn(C)c2N(C)C)c1`, the INHIBITION was 49%. `CC(Cc1ccc(Cl)cc1)NC(=O)Nc1cnn(CC(N)=O)c1` (configuration not stated) showed an INHIBITION of 22.5%. `CC(NCC1CCN(CCO)CC1)c1cccc(Cl)c1` (configuration not stated) gave an INHIBITION of 84.8%. Compound `Cc1cnc(N2C[C@H]3CCN(CC4CC4)C[C@@H]3C2)nc1` has an INHIBITION of 40.6%. With `Cc1ccsc1CN(Cc1cccnc1)C1CC(C)(C)NC(C)(C)C1` the INHIBITION was 81.4%. `c1ccc(O[C@H]2CC[C@H]3[C@H]2OCCN3Cc2nccs2)nc1` was tested, and the INHIBITION was -64.9%. For `O=C(c1cccnc1)N1C[C@H]2CC[C@@H](C1)N(Cc1ncc[nH]1)C2`, the INHIBITION was -47.1%. `CCOc1ccc(CNCC(O)c2ccccc2)cc1Cl` (configuration not stated) was tested, and the INHIBITION was 89.4%. `CCOc1ccc2nc(CN3CCC(CN)C3)ccc2c1` (configuration not stated) gave an INHIBITION of 85.5%. Work on `Cc1noc(C)c1CN1C[C@@H]2CCCO[C@@H]2[C@H](NS(C)(=O)=O)C1` yielded an INHIBITION of -59.8%. Compound `Cc1nocc1C(=O)N1CCOC2(COCCN(CC3CC3)C2)C1` (configuration not stated) has an INHIBITION of -103%. `Cn1cc(CN2CCCC3(CCN(c4cccnc4)C3=O)C2)cn1` (configuration not stated) was tested, and the INHIBITION was -131%. `COc1cccc(C2SCC(=O)Nc3n[nH]cc32)c1OC(C)C` (configuration not stated) was tested, and the INHIBITION was -75.3%. `CC(C)(C)c1nc(CNC2CCCN(c3cccnn3)C2)no1` (configuration not stated) showed an INHIBITION of 83%. `Cc1ncc2c(c1CNC(=O)C1(C)CC1)CCNC2` showed an INHIBITION of -29.6%. `Cc1ccc2[nH]c(CN(C)Cc3n[nH]c4c3CCC4)nc2c1` gave an INHIBITION of 82.3%. With `COc1c(C2SCC(=O)Nc3[nH]ncc32)cc2c(c1OC)OCO2` (configuration not stated) the INHIBITION was -32.3%. For `O=C(C1CCC1)N1CCC2(CCNCC2)C1`, the INHIBITION was -39.1%. Work on `Cn1cc(CN2C[C@H](Oc3ncccc3F)[C@H]3OCCC[C@H]32)cn1` yielded an INHIBITION of -37%. `O=C(CCc1cscn1)N1CCC(C(=O)O)(c2ccccc2)CC1` gave an INHIBITION of -11.5%.
